In PubChem BioAssay (Tox21):
Results filed as inconclusive are left out. Active and inactive are the calls of the source. Unless noted, calls follow the shape of the dose curve; as a rule, active = well fitted curve in the direction sought with a large enough effect in the repeat runs; inconclusive = weak or mixed curves; inactive = no such curve, though single readings can be large; an effect the other way counts as inactive or inconclusive.

Columns and labels:
[1] = biological target: Retinoic acid receptor RXR-alpha (Homo sapiens) (UniProt P19793); assay: qHTS assay to identify small molecule agonists of the RXR signaling pathway (AID 1159527; calls by dose curve; also: nearly all actives have a fitted effect of over 35% in size)
Retinoic acid receptor RXR-alpha (Homo sapiens), sequence (P19793 whole entry, looked up): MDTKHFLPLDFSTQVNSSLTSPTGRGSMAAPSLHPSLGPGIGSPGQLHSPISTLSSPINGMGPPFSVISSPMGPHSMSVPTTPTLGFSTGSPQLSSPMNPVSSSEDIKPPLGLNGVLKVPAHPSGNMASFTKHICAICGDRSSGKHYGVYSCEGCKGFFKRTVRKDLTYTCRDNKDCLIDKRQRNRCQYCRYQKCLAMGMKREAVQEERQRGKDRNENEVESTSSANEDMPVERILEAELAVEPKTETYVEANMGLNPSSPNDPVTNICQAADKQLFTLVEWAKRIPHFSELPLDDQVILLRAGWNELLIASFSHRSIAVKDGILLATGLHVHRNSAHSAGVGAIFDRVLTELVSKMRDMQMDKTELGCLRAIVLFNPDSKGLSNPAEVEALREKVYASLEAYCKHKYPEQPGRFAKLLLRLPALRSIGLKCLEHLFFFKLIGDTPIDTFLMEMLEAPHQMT
Summary of the method: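 GeneBLAzer RXR-alpha-UAS-bla HEK 293T cells in 2% charcoal-stripped FBS medium were exposed to compounds for 16 hr at 37 C in agonist mode. Beta-lactamase reporter read as 460/530 nm FRET ratio after 2 hr substrate loading.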

[2] = qHTS assay to identify small molecule agonists of the RXR signaling pathway - cell viability counter screen (AID 1159529); also: nearly all actives have a fitted effect of over 50% in size
Summary of the method: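 RXR-alpha-UAS-bla HEK 293T cells in medium with 2% charcoal-stripped FBS were pre-incubated 5 hr, then compound-treated 16 hr at 37 C. Viability was read by CellTiter-Glo luminescence in the same wells as the beta-lactamase assay, with tetraoctyl ammonium bromide as positive control.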

[3] = qHTS assay to identify small molecule antagonists of the retinoid acid receptor (RAR) signaling pathway - cell viability counter screen (AID 1159551); also: nearly all actives have a fitted effect of over 35% in size
Summary of the method: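 Measured by luminescent ATP detection, viability reflects C3RL4 cells treated 6 h at 37 C with test chemicals in the presence of 1 uM (final) retinol.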

[4] = qHTS assay to identify small molecule antagonists of the retinoic acid receptor (RAR) signaling pathway (AID 1159552; also: nearly all actives have a fitted effect of over 50% in size)
Summary of the method: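 Retinol signaling pathway inhibitors screened in C3RL4 RARE-luciferase reporter cells seeded overnight at 37 C, then compounds added with 1 uM (final) retinol as pathway substrate. After 6 hr at 37 C, luciferase luminescence read after 30 min at room temperature.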

[5] = qHTS assay to identify small molecule antagonists of the estrogen related receptor (ERR) signaling pathway from Tox21 library - cell viability counter screen (AID 1224834); also: nearly all actives have a fitted effect of over 30% in size; also: potency is read from the fitted curve at half-maximal effect
Summary of the method: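 Seeded ERR cells were rested 6 h at 37 C/5% CO2 before compounds, positive and negative controls or DMSO were added. Incubation continued for 17.5 h, and viability was then quantified by CellTiter-Fluor fluorescence.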

[6] = biological target: Luciferin 4-monooxygenase (Photinus pyralis) (UniProt P08659); assay: qHTS assay to identify small molecule inhibitors of firefly luciferase (AID 1224835); also: nearly all actives have a fitted effect of over 25% in size; also: potency is read from the fitted curve at half-maximal effect
Luciferin 4-monooxygenase (Photinus pyralis), sequence (P08659 whole entry, looked up): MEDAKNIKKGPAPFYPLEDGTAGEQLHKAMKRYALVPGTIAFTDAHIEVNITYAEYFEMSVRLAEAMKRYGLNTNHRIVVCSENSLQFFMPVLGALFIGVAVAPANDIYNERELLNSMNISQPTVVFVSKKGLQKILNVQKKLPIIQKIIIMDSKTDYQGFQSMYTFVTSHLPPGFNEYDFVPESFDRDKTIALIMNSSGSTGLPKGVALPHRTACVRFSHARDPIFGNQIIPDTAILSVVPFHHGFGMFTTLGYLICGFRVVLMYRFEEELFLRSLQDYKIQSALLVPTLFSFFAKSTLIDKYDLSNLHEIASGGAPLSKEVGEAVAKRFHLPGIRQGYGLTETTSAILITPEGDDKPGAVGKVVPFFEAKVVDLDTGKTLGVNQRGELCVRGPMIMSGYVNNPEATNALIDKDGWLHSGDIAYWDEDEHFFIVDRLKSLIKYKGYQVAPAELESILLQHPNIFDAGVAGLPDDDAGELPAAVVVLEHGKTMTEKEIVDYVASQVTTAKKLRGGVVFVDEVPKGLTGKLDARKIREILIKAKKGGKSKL
Summary of the method: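 Inhibition of purified Photinus luciferase is measured by luminescence. Substrate levels (D-luciferin, ATP) sit at their KM values. Each compound is tested in a concentration series.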

[7] = qHTS assay to identify small molecule agonists of the constitutive androstane receptor (CAR) signaling pathway - cell viability counter screen (AID 1224836); also: nearly all actives have a fitted effect of over 45% in size
Summary of the method: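 HepG2 cells stably carrying hCAR and a CYP2B6-2.2kb reporter; 15-concentration compounds plus PK11195 (final 0.75 uM), 23 hr at 37 C/5% CO2. Viability read by CellTiter-Fluor fluorescence.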

[8] = qHTS assay to identify small molecule antagonists of the constitutive androstane receptor (CAR) signaling pathway - cell viability counter screen (AID 1224837); also: nearly all actives have a fitted effect of over 45% in size
Summary of the method: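 To flag cytotoxic false antagonists, HepG2 hCAR/CYP2B6-2.2kb cells were treated 23 hr with 15-concentration compound series and 50 nM CITCO at 37 C/5% CO2; CellTiter-Fluor fluorescence was the measured end point.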

[9] = qHTS assay to identify small molecule agonists of the retinoic acid receptor (RAR) signaling pathway (AID 1159553); details: C3RL4 RARE luciferase reporter, agonist, 6 h; activation: at 73.3 µM (top of the series)
Summary of the method: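 6 hr compound exposure (DMSO vehicle) of overnight-plated C3RL4 RARE-luc cells at 37 C; luminescence quantified after 30 min RT with luciferase reagent.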

[10] = biological target: Nuclear receptor subfamily 1 group I member 3 (Homo sapiens) (UniProt Q14994); assay: qHTS assay to identify small molecule antagonists of the constitutive androstane receptor (CAR) signaling pathway (AID 1224838);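 also: HepG2 cells stably expressing hCAR with CYP2B6 luciferase reporter stimulated by CITCO; nearly all actives have a fitted effect of over 40% in size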; also: potency is read from the fitted curve at half-maximal effect
Nuclear receptor subfamily 1 group I member 3 (Homo sapiens), sequence (Q14994 whole entry, looked up): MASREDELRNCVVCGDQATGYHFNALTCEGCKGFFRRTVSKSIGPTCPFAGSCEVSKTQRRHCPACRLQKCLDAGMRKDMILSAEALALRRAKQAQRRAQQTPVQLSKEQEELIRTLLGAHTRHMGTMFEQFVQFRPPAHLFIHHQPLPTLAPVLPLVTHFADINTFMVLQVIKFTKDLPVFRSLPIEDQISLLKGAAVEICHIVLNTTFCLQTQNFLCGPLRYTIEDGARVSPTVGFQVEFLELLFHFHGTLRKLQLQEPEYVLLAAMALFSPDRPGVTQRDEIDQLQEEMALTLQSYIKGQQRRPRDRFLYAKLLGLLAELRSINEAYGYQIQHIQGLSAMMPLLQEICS
Summary of the method: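 Human hepatoma HepG2 cells expressing hCAR and a CYP2B6 promoter (2.2 kb) luciferase construct; compound titration (15 points) with 50 nM CITCO final, 24 h at 37 C/5% CO2; luminescence via ONE-Glo after 30 min at room temperature.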

Measured: Potency

CCCCCCCCCCCCCCCCCCN(C)C
not listed: [9] | [10]
inactive: all other assays above

Nc1cc(C(=O)O)ccc1Cl
not listed: [4] | [10]
inactive: all other assays above

Cc1ccc2c(c1)c1c3n2CCNC3CCC1 (configuration not stated)
active: [10] 0.75 µM
not listed: [7] | [8] | [9]
inactive: all other assays above

COc1cccc2sc(N)nc12
not listed: [9]
inactive: all other assays above

Cc1cccc(C(=O)O)c1[N+](=O)[O-]
not listed: [6] | [9]
inactive: all other assays above

CC1=NN(c2ccc(S(=O)(=O)O)cc2)C(=O)C1N=Nc1ccccc1 (configuration not stated)
inactive: [1] | [2] | [3] | [4] | [10]
active: [5] 54.5 µM | [6] 71 µM

CCN(CCO)c1cccc(C)c1
not listed: [7]
inactive: all other assays above

OC[C@@H](O)[C@H](O)[C@@H](O)[C@@H](O)CO
not listed: [9] | [10]
inactive: all other assays above

CC(C)CCC(=O)CCC(C)C
not listed: [9] | [10]
inactive: all other assays above

O=C1NC2NC(=O)NC2N1 (configuration not stated)
not listed: [9] | [10]
inactive: all other assays above

C1=CCC(c2ccccc2)CC1 (configuration not stated)
not listed: [9] | [10]
inactive: all other assays above

CC(C)(C)c1ccc(C=O)cc1
not listed: [6]
inactive: all other assays above

CC(C)(C)NCCO
not listed: [7] | [9] | [10]
inactive: all other assays above

C=COCCOCCOC=C
not listed: [4]
inactive: all other assays above

Cc1ccc(S(=O)(=O)NC(=O)NC2CCCCCCC2)cc1
not listed: [4] | [10]
inactive: all other assays above

COC(=O)CCC(=O)O
not listed: [4] | [7] | [10]
inactive: all other assays above

CCCCCCCCC(=O)OCC
not listed: [7] | [9] | [10]
inactive: all other assays above

CCCCOC(=O)[C@@H](C)Oc1ccc(Oc2ccc(C(F)(F)F)cn2)cc1
not listed: [7]
inactive: all other assays above

C=CCOCC(CO)(COCC=C)COCC=C
not listed: [4]
inactive: all other assays above

Cc1ncc([N+](=O)[O-])n1CC(O)CCl (configuration not stated)
not listed: [4]
inactive: all other assays above
